From the supplement of paper PMC8728848
This is one part of a sample in which the strongest signals are shown more often than they occur.

Tests used:
Experiment in all cases: glycan array binding signal (z-score within array); higher = stronger binding
Settings in all cases: glycan notation: IUPAC condensed, linker removed
[1] = target: Gal(b1-4)GlcNAc(b1-3)Gal(b1-4)GlcNAc(b1-3)Gal(b1-4)GlcNAc(b1-3)Gal(b1-4)GlcNAc(b1-2)Man(a1-3)[Gal(b1-4)GlcNAc(b1-3)Gal(b1-4)GlcNAc(b1-3)Gal(b1-4)GlcNAc(b1-3)Gal(b1-4)GlcNAc(b1-2)Man(a1-6)]Man(b1-4)GlcNAc(b1-4)[Fuc(a1-6)]GlcNAc
How it was run: (§1)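 The binding signal is a Z-score computed within each array. Data were drawn from 3228 arrays in the Consortium for Functional Glycomics database, restricted to those with a known protein sequence. Scores were averaged over arrays of the same protein sequence at different concentrations or buffers, and over linkers, and negative values can be taken as non-binding.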

[2] = target: Gal(b1-4)GlcNAc(b1-3)Gal(b1-4)GlcNAc(b1-3)Gal(b1-4)GlcNAc(b1-3)Gal(b1-4)GlcNAc(b1-2)[Gal(b1-4)GlcNAc(b1-3)Gal(b1-4)GlcNAc(b1-3)Gal(b1-4)GlcNAc(b1-3)Gal(b1-4)GlcNAc(b1-6)]Man(a1-6)[Gal(b1-4)GlcNAc(b1-3)Gal(b1-4)GlcNAc(b1-3)Gal(b1-4)GlcNAc(b1-3)Gal(b1-4)GlcNAc(b1-2)Man(a1-3)]Man(b1-4)GlcNAc(b1-4)[Fuc(a1-6)]GlcNAc
How it was run: as §1

[3] = target: Gal(b1-4)GlcNAc(b1-3)Gal(b1-4)GlcNAc(b1-3)Gal(b1-4)GlcNAc(b1-3)Gal(b1-4)GlcNAc(b1-3)Gal(b1-4)GlcNAc(b1-2)[Gal(b1-4)GlcNAc(b1-3)Gal(b1-4)GlcNAc(b1-3)Gal(b1-4)GlcNAc(b1-3)Gal(b1-4)GlcNAc(b1-3)Gal(b1-4)GlcNAc(b1-6)]Man(a1-6)[Gal(b1-4)GlcNAc(b1-3)Gal(b1-4)GlcNAc(b1-3)Gal(b1-4)GlcNAc(b1-3)Gal(b1-4)GlcNAc(b1-3)Gal(b1-4)GlcNAc(b1-2)Man(a1-3)]Man(b1-4)GlcNAc(b1-4)[Fuc(a1-6)]GlcNAc
How it was run: as §1

[4] = target: Gal3S(b1-3)[Fuc(a1-4)]GlcNAc
How it was run: as §1

Gal3S(b1-4)Glc = target: Gal3S(b1-4)Glc
How it was run: as §1

[5] = target: Gal3S(b1-4)[Fuc(a1-3)]GlcNAc6S
How it was run: as §1

Gal6S(b1-4)Glc = target: Gal6S(b1-4)Glc
How it was run: as §1

GalNAc(a1-3)GalNAc = target: GalNAc(a1-3)GalNAc
How it was run: as §1

Glc(a1-4)Glc = target: Glc(a1-4)Glc
How it was run: as §1

[6] = target: GlcNAc(b1-2)Man(a1-3)[GlcNAc(b1-2)Man(a1-6)]Man(b1-4)GlcNAc(b1-4)GlcNAc
How it was run: as §1

[7] = target: GlcNAc(b1-3)Gal(b1-3)GalNAc
How it was run: as §1

[8] = target: GlcNAc(b1-3)Gal(b1-4)GlcNAc(b1-3)Gal(b1-4)GlcNAc(b1-3)Gal(b1-4)GlcNAc(b1-3)Gal(b1-4)GlcNAc(b1-2)Man(a1-3)[GlcNAc(b1-3)Gal(b1-4)GlcNAc(b1-3)Gal(b1-4)GlcNAc(b1-3)Gal(b1-4)GlcNAc(b1-3)Gal(b1-4)GlcNAc(b1-2)Man(a1-6)]Man(b1-4)GlcNAc(b1-4)[Fuc(a1-6)]GlcNAc
How it was run: as §1

[9] = target: GlcNAc(b1-4)GlcNAc(b1-4)GlcNAc
How it was run: as §1

[10] = target: Man(a1-2)Man(a1-3)[Man(a1-6)]Man(a1-6)[Man(a1-2)Man(a1-3)]Man(b1-4)GlcNAc(b1-4)GlcNAc
How it was run: as §1

[11] = target: Man(a1-3)[Man(a1-6)]Man(a1-6)[Man(a1-3)]Man
How it was run: as §1

[12] = target: Neu5Ac(a2-3)Gal(b1-4)GlcNAc(b1-3)Gal(b1-4)GlcNAc(b1-6)[Gal(b1-3)]GalNAc
How it was run: as §1

[13] = target: Neu5Ac(a2-3)Gal(b1-4)[Fuc(a1-3)]GlcNAc
How it was run: as §1

[14] = target: Neu5Ac(a2-3)Gal(b1-4)[Fuc(a1-3)]GlcNAc(b1-6)[Neu5Ac(a2-3)Gal(b1-3)]GalNAc
How it was run: as §1

[15] = target: Neu5Ac(a2-6)Gal(b1-4)GlcNAc
How it was run: as §1

[16] = target: Neu5Ac(a2-6)Gal(b1-4)GlcNAc(b1-2)Man(a1-3)[Neu5Ac(a2-6)Gal(b1-4)GlcNAc(b1-2)Man(a1-6)]Man(b1-4)GlcNAc(b1-4)[Fuc(a1-6)]GlcNAc
How it was run: as §1

[17] = target: Neu5Ac(a2-6)Gal(b1-4)GlcNAc(b1-2)Man(a1-6)[Gal(b1-4)GlcNAc(b1-2)Man(a1-3)]Man(b1-4)GlcNAc(b1-4)GlcNAc
How it was run: as §1

[18] = target: Neu5Ac(a2-6)Gal(b1-4)GlcNAc(b1-3)Gal(b1-4)GlcNAc
How it was run: as §1

[19] = target: Neu5Ac(a2-6)GalNAc(b1-4)GlcNAc
How it was run: as §1

[20] = target: Neu5Ac(a2-6)GlcNAc(b1-4)GlcNAc
How it was run: as §1

[21] = target: Neu5Ac(a2-8)Neu5Ac(a2-8)Neu5Ac(a2-3)[GalNAc(b1-4)]Gal(b1-4)Glc
How it was run: as §1

[22] = target: Neu5Ac(b2-6)Gal(b1-4)GlcNAc
How it was run: as §1

[23] = target: Neu5Ac9Ac(a2-3)Gal(b1-3)GlcNAc
How it was run: as §1

[24] = target: Neu5Ac9Ac(a2-3)Gal(b1-4)GlcNAc
How it was run: as §1

[25] = target: Neu5Gc(a2-3)Gal(b1-3)[Fuc(a1-4)]GlcNAc
How it was run: as §1

Neu5Gc(a2-6)GalNAc = target: Neu5Gc(a2-6)GalNAc
How it was run: as §1

B1: rMpL (Macrolepiota procera) (protein)
chain: MSTQVSSGRTYKITNVIAGTVIDLSGEDNKSIIGYPYHSGKNQQWTFNWTGKAWTLRSASSGSYLGIEGTPAGGTRLVAVNDPFEWHIWRDEANENAFRIFVPFTNYNLDLSGYGDTTPGTPVQLWWTWEGLHQTWTIDRP
glycan array binding signal (z-score) [1]: 3.33 | glycan array binding signal (z-score) [2]: 4.7 | glycan array binding signal (z-score) [3]: 4.6 | glycan array binding signal (z-score) [4]: -0.271 | glycan array binding signal (z-score) (Gal3S(b1-4)Glc): -0.325 | glycan array binding signal (z-score) [5]: -0.333 | glycan array binding signal (z-score) (Gal6S(b1-4)Glc): -0.233 | glycan array binding signal (z-score) (GalNAc(a1-3)GalNAc): -0.265 | glycan array binding signal (z-score) (Glc(a1-4)Glc): -0.289 | glycan array binding signal (z-score) [6]: -0.322 | glycan array binding signal (z-score) [7]: -0.302 | glycan array binding signal (z-score) [8]: -0.17 | glycan array binding signal (z-score) [9]: -0.382 | glycan array binding signal (z-score) [10]: -0.35 | glycan array binding signal (z-score) [11]: -0.268 | glycan array binding signal (z-score) [12]: -0.198 | glycan array binding signal (z-score) [13]: -0.32 | glycan array binding signal (z-score) [14]: -0.185 | glycan array binding signal (z-score) [15]: -0.358 | glycan array binding signal (z-score) [16]: -0.168 | glycan array binding signal (z-score) [17]: 0.028 | glycan array binding signal (z-score) [18]: -0.363 | glycan array binding signal (z-score) [19]: -0.425 | glycan array binding signal (z-score) [20]: -0.364 | glycan array binding signal (z-score) [21]: -0.174 | glycan array binding signal (z-score) [22]: -0.33 | glycan array binding signal (z-score) [23]: -0.374 | glycan array binding signal (z-score) [24]: 0.277 | glycan array binding signal (z-score) [25]: -0.335 | glycan array binding signal (z-score) (Neu5Gc(a2-6)GalNAc): -0.358
